# Measured values from PubChem BioAssay AID1347418 (Sanford-Burnham Center for Chemical Genomics, 2020).
# About 750 (58%) of roughly 1,300 compounds were called active. The list shows a part of the results.
# Target: Sulfhydryl oxidase 1 (Homo sapiens) (UniProt O00391)
# Assay: QSOX1 enzyme inhibitors, primary screen, biochemical, ROS-Glo H2O2 luminescence, HTS (AID 1347418)
# Conditions: recombinant QSOX1, ROS-Glo H2O2 luminescence; at 12.5 µM; hits give high values; active = any value above zero
# Chain of Sulfhydryl oxidase 1 (Homo sapiens) (O00391 whole entry, looked up): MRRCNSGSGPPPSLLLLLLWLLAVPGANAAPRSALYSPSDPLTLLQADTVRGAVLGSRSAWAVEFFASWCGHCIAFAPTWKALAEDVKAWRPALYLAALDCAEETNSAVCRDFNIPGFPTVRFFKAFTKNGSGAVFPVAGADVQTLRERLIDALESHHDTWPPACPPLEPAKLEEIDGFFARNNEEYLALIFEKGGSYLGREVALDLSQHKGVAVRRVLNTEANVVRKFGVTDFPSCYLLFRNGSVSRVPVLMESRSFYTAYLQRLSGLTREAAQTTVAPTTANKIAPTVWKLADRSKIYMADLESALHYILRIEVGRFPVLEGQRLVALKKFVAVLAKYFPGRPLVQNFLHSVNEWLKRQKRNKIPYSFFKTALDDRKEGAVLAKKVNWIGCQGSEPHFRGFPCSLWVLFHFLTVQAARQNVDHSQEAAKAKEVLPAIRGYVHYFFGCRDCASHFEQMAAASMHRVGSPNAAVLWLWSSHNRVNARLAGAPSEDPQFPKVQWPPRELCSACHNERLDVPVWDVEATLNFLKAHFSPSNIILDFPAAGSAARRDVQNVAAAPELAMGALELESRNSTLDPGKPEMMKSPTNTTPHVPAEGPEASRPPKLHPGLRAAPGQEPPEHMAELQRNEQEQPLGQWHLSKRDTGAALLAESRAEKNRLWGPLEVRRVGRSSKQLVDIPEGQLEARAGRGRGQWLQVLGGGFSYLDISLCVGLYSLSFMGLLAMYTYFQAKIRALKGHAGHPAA
row,Compound,inhibition
1,CC(C)(C)NCC(O)COc1nsnc1N1CCOCC1 (stereo not drawn),3.3% (active)
2,O=c1[nH]c(=O)n([C@H]2C[C@H](O)[C@@H](CO)O2)cc1Br,2.6% (active)
3,O=c1[nH]ccc2c(O)cccc12,4.1% (active)
4,C[C@](N)(Cc1ccc(O)cc1)C(=O)O,-2.7% (inactive)
5,O=[N+]([O-])c1ccc2c(c1)S(=O)(=O)C=C2,2% (active)
6,Nc1nc2c(cnn2CCc2ccccc2)c2nc(-c3ccco3)nn12,1.8% (active)
7,Nc1ccc(-c2ccc3ccccc3n2)cc1,14.6% (active)
8,CC(C)(C(=O)O)c1ccc(C(O)CCCN2CCC(C(O)(c3ccccc3)c3ccccc3)CC2)cc1 (stereo not drawn),-1.3% (inactive)
9,O=c1n(CCCN2CCN(c3cccc(Cl)c3)CC2)nc2ccccn12,8.6% (active)
10,CCCCS(=N)(=O)CCC(N)C(=O)O (stereo not drawn),5.6% (active)
11,O=C(O)/C=C/c1ccc(O)c(O)c1,9.6% (active)
12,Nc1nc(N)c2nc(CNc3ccc(C(=O)NC(CCC(=O)O)C(=O)O)cc3)cnc2n1 (stereo not drawn),0.7% (active)
13,CC(COc1ccccc1)N(CCCl)Cc1ccccc1 (stereo not drawn),9.5% (active)
14,Cc1nc2c(OCc3ccccc3)cccn2c1CC#N,-7.9% (inactive)
15,c1ccc(C(NCCNC(c2ccccc2)c2ccccc2)c2ccccc2)cc1,6% (active)
16,Nc1ccn([C@@H]2O[C@H](CO)[C@@H](O)C2O)c(=O)n1 (stereo partly drawn),6% (active)
17,CC(C)Cn1c(=O)n(C)c(=O)c2[nH]cnc21,1.8% (active)
18,CCc1ccc2c(-c3cccc(Cl)c3)nc(=O)n(CC)c2n1,-0.7% (inactive)
19,CSc1ccc2c(c1)C(N1CCN(C)CC1)Cc1ccccc1S2 (stereo not drawn),-0.9% (inactive)
20,CSc1nc(N)c2ncn([C@@H]3O[C+](COP(=O)([O-])OP(=O)(O)O)[C@H](O)C3O)c2n1 (stereo partly drawn),0.7% (active)
21,CCCC(CCC)C(=O)O,-0.3% (inactive)
22,O=C(O)/C(=C/c1c(C(=O)O)[nH]c2cc(Cl)cc(Cl)c12)c1ccccc1,3.9% (active)
23,NNCCc1ccccc1,-0.4% (inactive)
24,NC(C(=O)N[C@@H]1C(=O)N2C(C(=O)O)=C(Cl)CS[C@H]12)c1ccccc1 (stereo partly drawn),0.4% (active)
25,CCCn1c(=O)c2c(ncn2C)n(CCC)c1=O,4.1% (active)
26,CCOC(=O)N1CCC(=C2c3ccc(Cl)cc3CCc3cccnc32)CC1,-1.5% (inactive)
27,N[C@@H](Cc1ccc(O)c(I)c1)C(=O)O,-5.7% (inactive)
28,COc1cc2c(cc1OC)-c1cc(=Nc3c(C)cc(C)cc3C)n(C)c(=O)n1CC2,-1.4% (inactive)
